The record followed here is PubChem BioAssay AID1508600 (Functional Genomics Laboratory (NCATS/FGL), 2020).

In all, about 53,000 sequences went through this assay and about 3,700 (7%) were called active.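 The calls were made as follows: active = gene knockdowns whose robust z-score for IL-1 alpha signal is at least 2 or at most -2, so actives lie on both sides; inactive = the rest.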 The entries come from a sample that favours actives as a whole.

The assay is described as follows: Components of the Cytosolic LPS Sensing Pathway: Gene Identification via Genome-wide siRNA Screen.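 Also: robust z of the log signal after scaling to non-targeting control siRNA wells of the plate.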 Particulars: RAW264.7 macrophages, IL-1a HTRF, actives lie on both sides, screened at 100 nM (by protocol), cells primed 5 h with Pam3CSK4 first. A digest of the protocol: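 Mouse macrophage line RAW264.7 is transfected with siRNA (100 nM final), grown 48h, primed with TLR ligand Pam3CSK4 5 h and given intracellular LipidA 24 h. IL-1a in supernatant is read by HTRF and viability by luminescence.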
A general note: Time-resolved FRET reads energy transfer from a long-lived donor to a nearby acceptor.
For GGUCCAAAGAAAGACCCAUTT against Cypt4, the z-score was -0.131 (inactive).

Regarding GGUACCCAGCGAUCAUGCATT against Olfr1370, the z-score is -0.109 (inactive).

As for GGGUAUUAAAACCUCACUUTT against 4931406H21Rik, the z-score is -2.58 (active).

With CCCAAAUACCUACCAUCUCTT against Slc4a9, the z-score is -0.44 (inactive).

CGGGAACAUAUCAGACUAATT against Mcm3ap: the z-score is -0.844 (inactive).

In the case of GCCUCGUGAAUAAUUGAAATT against Ddt, the z-score is 0.967 (inactive).

For CCGCCUAGCUGAUCUUGUGTT against Aldh1b1, the z-score is -0.495 (inactive).

As for GGCCAAGAAUGAUCGUUCUTT against Gabrb3, the z-score is 0.00587 (inactive).

Consider “GCUGUAAGGAGGAACUUCUTT against Btg1”, for which the z-score is -1.03 (inactive).

Turning to CCUUCAUGAGUCCUCUUCATT against Gaa, the z-score was -2.08 (active).

As for GCUCUUCUCAAGUAUGACGTT against Chrna6, the z-score was 0.717 (inactive).

As for GCGAGUUGUUUCCAUAGUUTT against Gpr22, the z-score is -0.388 (inactive).

Regarding CGACCAGCCAUGGUACAAATT against Ptprd, the z-score is -0.83 (inactive).

As for GCUCAGACAAGAAUUGCUATT against Specc1, the z-score is -0.612 (inactive).

Consider GGAAUCAGCAAACUCAACCTT against Rnase11, for which the z-score is -0.748 (inactive).

On to GGAACAAUUGUUCCUGUGATT against Kcne1, for which the z-score is -2.04 (active).

Take GGUUUUCUAGUUUGAGUUUTT against Atp1b2: the z-score was 1.29 (inactive).

Turning to GCCCAAAAAGUGCUUGCUGTT against Tmem215, the z-score was -1.76 (inactive).

Take GGUUGGAUUAUUAGGAAUUTT against Dnah5: the z-score is 0.0387 (inactive).

Turning to GCCCAUGUUAGAGGUUUUGTT against Rsph3a, the z-score was 0.838 (inactive).

Consider GGGUGAAGAGAGAUGAAAATT against Krt82, for which the z-score is 1.64 (inactive).

Regarding GGUUAGAGAUCUUUUGAAATT against St14, the z-score is -0.333 (inactive).

As to GCAUAAGGAUAUAGCAUUATT against Ctla4, the z-score is -0.72 (inactive).

On to GGAAUUACGAAGCUGUGUGTT against Cdkl3, for which the z-score was -2.36 (active).

With GGAUGUCUAUUUUUGGUCATT against Esd, the z-score was -0.819 (inactive).

Turning to GCCGUACGAAAAAUAAGCATT against Rps7, the z-score was -0.402 (inactive).

For CCAUCUCAUUCCUUACCAGTT against Gm4736, the z-score was -1.79 (inactive).

In the case of CCUCAUUGUUUUAUACCCUTT against Olfr1140, the z-score was 0.309 (inactive).

Take GGAAGAAAUGAUGAAUGACTT against Chmp2a: the z-score was 2.36 (active).

Consider GCUACGAGCAGUUUUUAUUTT against Ptgs1, for which the z-score is 0.885 (inactive).

CCUCGUAUUUAUACUCAGUTT against Gpr18: the z-score was 0.3 (inactive).

On to CCGGUUCACUGCUUGACCUTT against Wbp1, for which the z-score is 0.87 (inactive).

Take GGUAACAAACCGAAAGUAUTT against Polr3k: the z-score was -0.539 (inactive).

On to GCUUAGGAAUGGCGACAACTT against Vmn1r188, for which the z-score was -0.413 (inactive).

As to CGACUUUUCUCAUUAUGAGTT against Ythdf1, the z-score is -2.58 (active).

Turning to GGGAUCAAAACAUACUGUGTT against Klra4, the z-score was 0.0891 (inactive).

As for GCUUGCUUCGCCUACAUUGTT against Slc46a3, the z-score was -0.501 (inactive).

On to GCACCUUAAUUCUUCGCCATT against Amigo2, for which the z-score was -0.638 (inactive).

Take GGGCAGCAUCGGACUAAAUTT against Agtr1a: the z-score was 2.35 (active).

For GGAGGCCAAAGGACUGAUCTT against Hectd4, the z-score is 1.56 (inactive).

Turning to CCUCAGGAUACAGACCCACTT against Frg2f1, the z-score is -0.35 (inactive).

Consider GCCAGCGUACUCUUUUUAUTT against Ocln, for which the z-score is -0.694 (inactive).

With CAAGAAGGUCAUGUUAUUGTT against Olfr106-ps, the z-score was 0.495 (inactive).

Consider GCCAAACUAUCAGAGAUGGTT against Slc38a7, for which the z-score was 0.0528 (inactive).

As to GGAAAAGAUAACUCAGACATT against Hrg, the z-score is 0.727 (inactive).

For CCUCGUAGGGCCUAUGGUATT against Cyth4, the z-score is -2.17 (active).

As to GGCUGUCAAGAAGCACAUCTT against Inhba, the z-score is 1.08 (inactive).

On to GUCCUCUUCUGGUUCUCAGTT against Vmn1r52, for which the z-score was 0.246 (inactive).

With GGUAGAAACAAAGAAAUAGTT against 9130023H24Rik, the z-score is -0.183 (inactive).

GGUGAUCAUGCUAACCUUUTT against Pcolce: the z-score is 0.436 (inactive).

GGCAUCUCUGAGUUACAUUTT against Snu13: the z-score was 0.695 (inactive).

With GGAGGAUCACCCAUCAAAUTT against Oxct1, the z-score was -0.083 (inactive).

As to GGACCAGCUUGAAGCUGAATT against Atl2, the z-score is 0.388 (inactive).

Consider GCACUCACGAUCAUCUUUGTT against Has1, for which the z-score is -0.513 (inactive).

For GGUAGAAUACGUGUUCCUGTT against Cacna1f, the z-score was 2.79 (active).

As for GGACAGCAAGACCAACCUATT against Elavl2, the z-score was -1.87 (inactive).

With GCUCUACCCUGAAGAUAUATT against Immt, the z-score was 2.44 (active).

As to GGUCAUUGCAUCUGACAAGTT against Pcdha2, the z-score was 0.109 (inactive).

For the sequence GGUGUAUUGAGCUAAACAUTT against Rnft2, the z-score is -0.344 (inactive).

Consider GGAUGAGCUGAGGAAAUCCTT against Psd2, for which the z-score was -0.535 (inactive).

In the case of GGUCAUCAGAAUGUGAAAATT against Zfp354a, the z-score is 0.232 (inactive).

Regarding GGCAAUUCUGAAGAAACCATT against Ogn, the z-score was -2.23 (active).

For the sequence GGGAAAAGUGGUAAAUUAUTT against Shprh, the z-score is 0.194 (inactive).

In the case of GGGAGGAGAAAAAUAUUCUTT against Olfr1094, the z-score is -1.5 (inactive).

For the sequence GGUCUCAGUUUCUCAGAAUTT against Siglece, the z-score is -1.62 (inactive).

As to GGCAGUUGUGAACUUUCUCTT against Telo2, the z-score is 0.243 (inactive).

With GCAAUGGAACCACCUCUGATT against Zic5, the z-score is 1.41 (inactive).

Take GGAUGAUCUUGGUGUACACTT against Tmem91: the z-score was 3.04 (active).

Regarding CCUCAAUUAUACCAAGAUUTT against Mapre3, the z-score was -1.28 (inactive).
